Results on 100 compounds are retold here after PubChem BioAssay AID1626 (SRMLSC, 2009).

The inhibition is the relative decrease from the control value, in per cent.

SMILES strings stand for the structures. About 2,000 (0.91%) of roughly 220,000 compounds were called active. Another 2% or so got no clear call; they are omitted. No stated cut-off is given here; in the data, inconclusive means inhibition above about 80% without an active follow-up result; inactive means below that; test concentration not stated here. A selection follows. Entries with a potency or affinity are not part of this list.

A short description of the assay: M. tuberculosis H37Rv growth inhibitors, H37Rv strain (AID 1626).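 Further: bacteria incubated seven days before Alamar blue readout; 0% = bacteria only wells and 100% = bacteria with antibiotic wells.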 Particulars: active compounds read high, concentration not given here.
`O=C(NCc1cccnc1)c1cccc(S(=O)(=O)N2CCOCC2)c1`: the inhibition is 0.09% (inactive). On to `COc1ccc2c(-c3ccccc3)cc(N3CCOCC3)nc2c1`, for which the inhibition was -14.6% (inactive). With `c1ccc2c(c1)CCc1c-2nc2ccccc2c1N1CCOCC1` the figure was 4.28% (inactive). On to `Cc1cccn2cc(-c3ccc(S(=O)(=O)N4CCCCC4)cc3)nc12`, for which the inhibition was 0.16% (inactive). With `c1ccc2c(c1)nc(N1CCCCC1)c1ccccc12` the figure was 12.2% (inactive); with `CN1CCN(c2nc(-c3ccncc3)nc3ccccc23)CC1`, 3.8% (inactive); with `c1ccc2c(N3CCCCC3)nc(N3CCCC3)nc2c1`, -8.46% (inactive). Consider `c1ccc2c(c1)nc(N1CCCCCC1)c1ccccc12`, for which the inhibition was 3.85% (inactive). As to `CC1CCN(c2ncnc3ccccc23)CC1`, the inhibition was -8.39% (inactive). Next, `CC1CCN(c2nc(-c3ccccc3O)nc3ccccc23)CC1`: -2.32% (inactive). On to `Oc1ccccc1-c1nc(N2CCCC2)c2ccccc2n1`, for which the inhibition is -6.53% (inactive). Next, `c1ccc2c(N3CCCC3)nc(-c3ccncc3)nc2c1`: 6.26% (inactive); `CC(C)(C)NS(=O)(=O)c1cc(C(=O)O)ccc1Cl`: -11.1% (inactive); `Cc1c(C#N)c(=O)c(-[n+]2ccccc2)c([S-])n1-c1ccc(Cl)cc1`: 3.17% (inactive). With `O=C(O)c1ccc(NC2=C(n3nnc4ccccc43)C(=O)c3ccccc3C2=O)cc1` the figure was -3.22% (inactive); with `Cc1cc([N+](=O)[O-])c(Cl)cc1NC(=O)C(C)C`, -3.38% (inactive); with `O=C(O)c1ccc2c(c1)-c1nc3ccccc3n1C2=O`, -6.82% (inactive). For `COc1ccc(-c2ccc3ccccc3n2)cc1OC`, the inhibition is 12.8% (inactive). For the compound `Cc1ccc(C)c(NC(=S)N2CCN(Cc3ccccc3)CC2)c1`, the inhibition was -5.34% (inactive). With `Cc1cc(C)cc(N(C(C)C(=O)N2CCCCC2)S(C)(=O)=O)c1` (stereo not given), the inhibition was 7.53% (inactive). Take `O=C(COc1ncnc2ccccc12)N1CCN(c2ccccc2)CC1`: the inhibition was 5.1% (inactive). Consider `NNC(=O)c1ccc2ccccc2n1`, for which the inhibition was 27% (inactive).

Turning to `COC(=O)c1ccc2ccccc2n1`, the inhibition is -11.4% (inactive). For `CCOc1ccc(-n2cc(-c3ccccc3)c3c(=O)[nH]cnc32)cc1`, the inhibition is 64.1% (inactive). Consider `COc1ccc(-n2cc(-c3ccccc3)c3c(N4CCN(CCO)CC4)ncnc32)cc1`, for which the inhibition was 0.66% (inactive).

For the compound `O=P1(Oc2ccccc2)OCCCS1` (stereo not given), the inhibition was 12.1% (inactive). Regarding `COC(=O)CC(c1ccc(F)cc1)n1c(C)ccc1C` (stereo not given), the inhibition was -0.04% (inactive). `Oc1ccccc1-c1nc(NCC2CCCO2)c2ccccc2n1` (stereo not given): the inhibition was 9.18% (inactive).

`Fc1ccccc1-c1nc(NCc2ccco2)c2ccccc2n1`: the inhibition was 0.67% (inactive). Consider `c1ccc(Nc2nc(NCC3CCCO3)c3ccccc3n2)cc1` (stereo not given), for which the inhibition is 2.76% (inactive). With `c1ccc(CN2CCC(Nc3ncnc4sccc34)CC2)cc1` the figure was 7.78% (inactive); with `c1ccc(CN2CCC(Nc3nc(-c4cccnc4)nc4ccccc34)CC2)cc1`, 11.5% (inactive). Consider `Oc1ccccc1-c1nc(NCc2ccco2)c2ccccc2n1`, for which the inhibition was -6.38% (inactive). With `c1cncc(-c2nc(NCc3ccco3)c3ccccc3n2)c1` the figure was -4.8% (inactive); with `Cc1ccccc1Nc1nc(NCc2ccco2)c2ccccc2n1`, 1.73% (inactive); with `CCCn1c(CN2CCN(c3cccc(Cl)c3)CC2)nc2c1c(=O)n(C)c(=O)n2C`, 7.42% (inactive).

`Cc1cc(C)nc(-n2ncc3c2CC(c2ccc(F)cc2)CC3=O)n1` (stereo not given): the inhibition is -3.92% (inactive). Next, `CCCN1CCN(C(=O)Cn2c(=O)oc3cc(S(=O)(=O)NCc4ccccc4)ccc32)CC1`: 0.47% (inactive); `O=C1CCC/C1=c1\s/c(=C\c2cccnc2)c(=O)n1-c1ccccc1`: -3.57% (inactive); `CCCCCCCCC(=O)NNC(=O)c1c(O)c2ccccc2n(CCC)c1=O`: 1.3% (inactive).

Regarding `CCOC(=O)c1sc2nc(CC(=O)OC)nc(NCc3ccc(F)cc3)c2c1C`, the inhibition is -2.66% (inactive). With `CC(NC(=O)c1cccc(N2CCCC2=O)c1)c1ccc2c(c1)OCCO2` (stereo not given), the inhibition is -0.45% (inactive). With `COCC(N)(c1ccccc1)c1nc2ccccc2n1C` (stereo not given), the inhibition was -3.7% (inactive). As to `Cn1c(Cc2ccccc2)nnc1SCC(=O)N1CCCCC1`, the inhibition was -3.96% (inactive). With `CCOC(=O)c1sc2nc(C)c3c(c2c1N)CC(C)(C)OC3` the figure was -1.95% (inactive); with `N#CCCN(C(=O)COC(=O)C1CCN(S(=O)(=O)c2cccs2)CC1)c1ccccc1`, 3.1% (inactive).

Turning to `CCOC(=O)C1C(=O)NC(c2ccccc2)=NC1c1ccc(O)c(OC)c1` (stereo not given), the inhibition is 2.45% (inactive).

As for `CC(C)(C)C(=O)O/N=C(\N)Cc1ccc(-c2csnn2)cc1`, the inhibition was -5.08% (inactive). As to `c1ccc(CNc2nc(-c3cccs3)nc3ccccc23)cc1`, the inhibition is 13.4% (inactive).

With `c1csc(CNc2nc(-c3cccs3)nc3ccccc23)c1`, the inhibition is 9.19% (inactive). For the compound `c1ccc(-c2nc(NCc3cccnc3)c3ccccc3n2)cc1`, the inhibition was 7.56% (inactive). With `Clc1cccc(-c2nc(NCc3cccnc3)c3ccccc3n2)c1` the figure was 74.3% (inactive). Next, `CCC(C)NC(=O)CN(c1cc(C)ccc1OC)S(C)(=O)=O` (stereo not given): -5.3% (inactive). Next, `CCOc1ccc(-c2nnc(N3CCCCC3)c3ccccc23)cc1`: -1.05% (inactive).

Turning to `c1nc(NCC2(N3CCOCC3)CCCCC2)c2ccsc2n1`, the inhibition is -2.31% (inactive). `O=S(=O)(c1ccccc1F)N1CCN(C(=S)NCc2ccccc2)CC1`: the inhibition was -2.02% (inactive). With `O=C(Nc1cccc(F)c1)C1CCN(C(=O)c2ccc(Cl)cc2)CC1` the figure was -0.97% (inactive). With `CCN(CC(=O)Nc1ccc(C(=O)OC)cc1)Cc1ccccc1`, the inhibition is 7.78% (inactive).

As for `COc1ccc(N2CC(C(=O)Nc3nnc(SCC(=O)c4ccccc4)s3)CC2=O)cc1` (stereo not given), the inhibition was 11.9% (inactive). With `CCN(CC)CCC(c1cc(OC)c(OC)c(OC)c1)c1c(OC)cc(OC)c2c(C)cc(=O)oc12` (stereo not given), the inhibition is -8.36% (inactive).

For `CCN(CC)CCC(c1cc(OC)c(OC)c(OC)c1)c1c(OC)cc(OC)c2ccc(=O)oc12` (stereo not given), the inhibition was -19% (inactive). With `CCN(CC)CCC(c1cc(OC)c(OC)c(OC)c1)c1c(OC)cc(OC)c2c(-c3ccccc3)cc(=O)oc12` (stereo not given) the figure was 12.6% (inactive); with `CCN(CC)CCC(c1ccc(N(C)C)cc1)c1c(OC)cc(OC)c2ccc(=O)oc12` (stereo not given), -0.96% (inactive); with `Cc1ccc(CNc2ncccc2-c2nc3cc(Cl)ccc3o2)cc1`, -4.72% (inactive). On to `COc1ccc(NC(=O)c2cccnc2Nc2ccc(OC)cc2)cc1`, for which the inhibition is 10.9% (inactive). As to `CN(C)CCCCCCCCCCC(=O)/C=N/O`, the inhibition is 7.54% (inactive). With `CCn1ncc(CN2CCN(Cc3ccc(OC)c(C)c3C)C(CCO)C2)c1C` (stereo not given) the figure was 3.6% (inactive); with `N[C@@H](Cc1c[nH]c2ccccc12)c1nnc(SCc2ccccc2)o1`, -10.5% (inactive); with `CCOC(=O)COc1ccc2c3c(c(=O)oc2c1C)CCC3`, 76.7% (inactive). Turning to `Cc1cc2oc(=O)c3c(c2cc1OCc1nn[nH]n1)CCCC3`, the inhibition was -6.49% (inactive). For the compound `COCCCn1c(SCC(=O)OC2CCCCC2)nnc1-c1ccco1`, the inhibition was -15.4% (inactive).

Consider `Cc1ccccc1SCc1noc(C(=O)NCC2CCCO2)c1C(=O)O` (stereo not given), for which the inhibition is -6.27% (inactive). Next, `COc1ccc(-n2c(O)c(C(C)=NCCCn3ccnc3)c(=O)[nH]c2=O)cc1`: -3.9% (inactive); `O=C(Nc1ccc(NC(=S)NC(=O)c2cccs2)cc1)c1ccco1`: -2.57% (inactive). Next, `O=C(OCC(=O)N(C1CCCCC1)C1CCCCC1)c1ccco1`: -7.12% (inactive); `CCc1[nH]nc2c1C1(CCOC1C)C(C#N)=C(N)O2` (stereo not given): -2.61% (inactive); `CCCn1c(Sc2nc3c(c(=O)[nH]c(=O)n3C)n2CCC)nc2c1c(=O)[nH]c(=O)n2C`: 3.31% (inactive). With `Cn1c(=O)[nH]c(=O)c2c1nc([N+](=O)[O-])n2Cc1ccccc1`, the inhibition was 72.1% (inactive). With `CC(C(=O)c1ccccc1)N1C(=O)c2ccccc2C1=O` (stereo not given) the figure was -3.22% (inactive); with `N#Cc1cccnc1N1CCC(C(N)=O)CC1`, -8.98% (inactive); with `O=C(N/N=C/c1ccc2c(c1)OCO2)C(=O)Nc1ccc2ccccc2c1`, 1.96% (inactive). With `O=c1c2ccccc2nc(-c2ccc(Cl)cc2Cl)n1O` the figure was 1.38% (inactive).

Take `CSc1ccccc1NC(=O)c1ccc(C)o1`: the inhibition was -1.2% (inactive). With `CN(C)CCCN1c2ccccc2Sc2ccccc21` the figure was -4.11% (inactive); with `COc1ccc2c(c1)Sc1ccccc1N2CCN(C)C`, 2.43% (inactive); with `O=c1[nH]c2cccnc2c2ccsc12`, -1.93% (inactive). Next, `Cc1ccc(/C=N/N2CCN(c3ccncc3S(=O)(=O)N3CCCCC3)CC2)cc1`: 7.81% (inactive); `Cc1cc2c(s1)CCCCC(=O)N2`: -2.34% (inactive). Turning to `O=C1CCCc2sc3c(c2N1)CCCCC3`, the inhibition was -8.7% (inactive). Next, `Cc1cc(C(=O)NC(Cc2ccccc2)C(=O)O)c(C)o1` (stereo not given): 1.76% (inactive). Next, `O=C(CNC(=S)N(CCCN1CCOCC1)Cc1cccs1)NCCN1CCOCC1`: 5.22% (inactive); `NC(=O)CN1C(=O)C2C3c4ccccc4C(c4ccccc43)C2C1=O` (stereo not given): 2.42% (inactive). Regarding `CCNc1nc(NCC)nc(N/N=C/c2cc(OC)c(OC)c(OC)c2)n1`, the inhibition is -2.94% (inactive). Next, `Cc1cc(-c2c(C)[nH]n(-c3ccc(Cl)cc3)c2=O)n[nH]1`: 65.3% (inactive). As to `Cc1[nH]n(-c2ccccc2)c(=O)c1-c1ccccc1`, the inhibition was -7.21% (inactive). Next, `CCOC(=O)C1=C(O)/C(=C/c2ccc(OCC(=O)O)c(OC)c2)SC1=Nc1ccc(OC)cc1`: 17.4% (inactive); `CCNc1nc(N2CCCC2)nc(N2CCCC2)n1`: 1.64% (inactive). Next, `CCOc1ccc(Nc2nc(N3CCCC3)nc(N3CCN(c4ccc(OC)cc4)CC3)n2)cc1`: -4.38% (inactive). With `COc1ccc(N2CCN(c3nc(Nc4ccc(C)c(F)c4)nc(N4CCCC4)n3)CC2)cc1` the figure was 1.07% (inactive); with `CC(C)(C)Nc1nc(N2CCCC2)nc(N2CCCC2)n1`, 14.2% (inactive).
